According to ChEMBL document CHEMBL2218924, “A broad activity screen in support of a chemogenomic map for kinase signalling research and drug discovery” (Biochem J, 2013):

What was measured:
[1] = target: T1, Serine/threonine-protein kinase TBK1 (Homo sapiens) (UniProt Q9UHD2); conditions: at 10 µM
T1 sequence (whole entry): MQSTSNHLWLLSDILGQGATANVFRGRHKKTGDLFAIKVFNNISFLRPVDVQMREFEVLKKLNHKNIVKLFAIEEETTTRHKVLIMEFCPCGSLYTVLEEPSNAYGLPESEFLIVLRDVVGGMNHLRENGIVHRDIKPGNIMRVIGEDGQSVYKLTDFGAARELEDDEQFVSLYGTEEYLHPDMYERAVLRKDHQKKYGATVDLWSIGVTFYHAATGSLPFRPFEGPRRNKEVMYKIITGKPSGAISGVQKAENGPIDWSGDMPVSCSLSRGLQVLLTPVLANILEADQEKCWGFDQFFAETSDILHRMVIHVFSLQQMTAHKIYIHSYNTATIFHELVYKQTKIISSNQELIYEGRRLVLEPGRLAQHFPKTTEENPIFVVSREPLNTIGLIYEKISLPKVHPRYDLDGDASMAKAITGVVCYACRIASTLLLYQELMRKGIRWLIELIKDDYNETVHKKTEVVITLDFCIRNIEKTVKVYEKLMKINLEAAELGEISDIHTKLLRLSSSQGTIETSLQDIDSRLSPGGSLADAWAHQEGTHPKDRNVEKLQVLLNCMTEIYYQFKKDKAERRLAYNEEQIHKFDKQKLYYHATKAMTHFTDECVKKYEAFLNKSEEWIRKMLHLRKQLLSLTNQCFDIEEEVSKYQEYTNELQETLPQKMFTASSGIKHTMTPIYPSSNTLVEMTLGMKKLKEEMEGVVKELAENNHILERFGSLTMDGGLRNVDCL

[2] = target: T2, TGF-beta receptor type-1 (Homo sapiens) (UniProt P36897); conditions: at 1 µM
T2 sequence (whole entry): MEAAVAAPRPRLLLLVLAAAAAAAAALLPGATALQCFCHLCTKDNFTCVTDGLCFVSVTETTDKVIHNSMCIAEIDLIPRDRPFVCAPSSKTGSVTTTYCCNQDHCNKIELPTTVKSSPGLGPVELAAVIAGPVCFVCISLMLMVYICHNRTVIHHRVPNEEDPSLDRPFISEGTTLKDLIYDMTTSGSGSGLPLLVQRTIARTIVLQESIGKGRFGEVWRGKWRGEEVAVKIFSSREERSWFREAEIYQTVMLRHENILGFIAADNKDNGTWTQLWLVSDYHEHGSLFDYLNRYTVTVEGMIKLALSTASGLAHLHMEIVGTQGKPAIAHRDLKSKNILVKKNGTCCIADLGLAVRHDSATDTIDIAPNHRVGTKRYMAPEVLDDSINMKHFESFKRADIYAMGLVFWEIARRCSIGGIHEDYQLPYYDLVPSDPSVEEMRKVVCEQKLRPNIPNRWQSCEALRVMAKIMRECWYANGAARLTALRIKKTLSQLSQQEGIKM

[3] = target: T2, TGF-beta receptor type-1 (Homo sapiens); conditions: at 10 µM
[4] = target: Insulin-like growth factor 1 receptor (Homo sapiens) (UniProt P08069); conditions: at 1 µM
Sequence of Insulin-like growth factor 1 receptor (Homo sapiens) (P08069 31-736 limits assumed): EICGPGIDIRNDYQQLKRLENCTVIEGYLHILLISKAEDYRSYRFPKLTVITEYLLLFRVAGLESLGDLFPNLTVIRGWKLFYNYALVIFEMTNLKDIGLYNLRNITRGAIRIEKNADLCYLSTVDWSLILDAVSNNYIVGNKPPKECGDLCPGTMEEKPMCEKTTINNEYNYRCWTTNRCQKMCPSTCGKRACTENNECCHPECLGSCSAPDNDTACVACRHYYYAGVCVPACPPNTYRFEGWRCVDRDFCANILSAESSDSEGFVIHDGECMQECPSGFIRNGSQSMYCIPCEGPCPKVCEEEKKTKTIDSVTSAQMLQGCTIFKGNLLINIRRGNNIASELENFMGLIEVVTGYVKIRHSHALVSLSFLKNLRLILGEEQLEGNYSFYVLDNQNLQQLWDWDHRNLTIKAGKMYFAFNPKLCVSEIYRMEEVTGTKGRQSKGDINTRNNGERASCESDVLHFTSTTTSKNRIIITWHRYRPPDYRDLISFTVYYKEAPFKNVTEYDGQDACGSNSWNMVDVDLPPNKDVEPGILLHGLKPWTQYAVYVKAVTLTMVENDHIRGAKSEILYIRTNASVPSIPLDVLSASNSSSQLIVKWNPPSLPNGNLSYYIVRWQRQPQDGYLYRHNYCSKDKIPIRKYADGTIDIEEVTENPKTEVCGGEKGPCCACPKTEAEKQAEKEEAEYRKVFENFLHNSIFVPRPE
Sequence of Insulin-like growth factor 1 receptor (Homo sapiens) (P08069 741-1367 limits assumed): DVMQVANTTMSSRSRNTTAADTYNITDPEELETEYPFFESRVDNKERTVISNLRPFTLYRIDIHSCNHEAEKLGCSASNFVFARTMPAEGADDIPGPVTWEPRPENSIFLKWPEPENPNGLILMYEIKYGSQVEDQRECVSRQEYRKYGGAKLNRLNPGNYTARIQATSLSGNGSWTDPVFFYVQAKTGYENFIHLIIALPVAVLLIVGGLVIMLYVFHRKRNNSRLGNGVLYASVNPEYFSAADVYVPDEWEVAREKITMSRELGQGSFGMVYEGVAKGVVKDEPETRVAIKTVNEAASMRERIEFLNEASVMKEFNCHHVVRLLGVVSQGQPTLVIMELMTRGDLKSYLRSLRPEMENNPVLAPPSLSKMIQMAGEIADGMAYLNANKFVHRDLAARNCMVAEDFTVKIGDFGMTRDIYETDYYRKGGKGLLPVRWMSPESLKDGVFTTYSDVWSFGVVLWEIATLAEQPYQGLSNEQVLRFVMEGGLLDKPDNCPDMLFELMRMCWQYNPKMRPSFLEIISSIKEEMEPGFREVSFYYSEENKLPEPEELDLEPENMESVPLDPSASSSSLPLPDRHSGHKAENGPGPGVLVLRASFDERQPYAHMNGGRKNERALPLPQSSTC

[5] = target: Insulin-like growth factor 1 receptor (Homo sapiens) (UniProt P08069); conditions: at 10 µM
[6] = target: T3, Inhibitor of nuclear factor kappa-B kinase subunit alpha (Homo sapiens) (UniProt O15111); conditions: at 1 µM
T3 sequence (whole entry): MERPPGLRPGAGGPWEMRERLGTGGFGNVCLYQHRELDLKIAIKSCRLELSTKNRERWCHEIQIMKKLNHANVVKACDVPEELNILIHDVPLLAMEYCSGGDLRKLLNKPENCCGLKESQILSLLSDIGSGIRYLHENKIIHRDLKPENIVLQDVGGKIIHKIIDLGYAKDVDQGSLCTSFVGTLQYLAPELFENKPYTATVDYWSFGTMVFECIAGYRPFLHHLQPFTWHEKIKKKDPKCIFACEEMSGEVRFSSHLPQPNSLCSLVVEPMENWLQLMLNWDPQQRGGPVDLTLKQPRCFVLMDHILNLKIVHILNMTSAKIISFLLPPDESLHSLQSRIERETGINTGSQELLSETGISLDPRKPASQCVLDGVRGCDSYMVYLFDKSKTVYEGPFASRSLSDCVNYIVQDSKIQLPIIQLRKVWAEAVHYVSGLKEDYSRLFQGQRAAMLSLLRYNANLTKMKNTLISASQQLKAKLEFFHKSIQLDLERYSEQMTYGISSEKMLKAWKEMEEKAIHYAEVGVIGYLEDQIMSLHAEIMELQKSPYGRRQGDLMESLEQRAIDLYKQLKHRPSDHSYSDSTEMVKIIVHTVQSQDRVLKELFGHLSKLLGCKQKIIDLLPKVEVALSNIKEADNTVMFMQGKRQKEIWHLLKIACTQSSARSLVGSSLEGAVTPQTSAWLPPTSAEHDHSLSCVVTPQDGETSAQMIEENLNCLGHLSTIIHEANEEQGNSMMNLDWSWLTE

[7] = target: T3, Inhibitor of nuclear factor kappa-B kinase subunit alpha (Homo sapiens); conditions: at 10 µM
[8] = target: T4, Inhibitor of nuclear factor kappa-B kinase subunit beta (Homo sapiens) (UniProt O14920); conditions: at 1 µM
T4 sequence (whole entry): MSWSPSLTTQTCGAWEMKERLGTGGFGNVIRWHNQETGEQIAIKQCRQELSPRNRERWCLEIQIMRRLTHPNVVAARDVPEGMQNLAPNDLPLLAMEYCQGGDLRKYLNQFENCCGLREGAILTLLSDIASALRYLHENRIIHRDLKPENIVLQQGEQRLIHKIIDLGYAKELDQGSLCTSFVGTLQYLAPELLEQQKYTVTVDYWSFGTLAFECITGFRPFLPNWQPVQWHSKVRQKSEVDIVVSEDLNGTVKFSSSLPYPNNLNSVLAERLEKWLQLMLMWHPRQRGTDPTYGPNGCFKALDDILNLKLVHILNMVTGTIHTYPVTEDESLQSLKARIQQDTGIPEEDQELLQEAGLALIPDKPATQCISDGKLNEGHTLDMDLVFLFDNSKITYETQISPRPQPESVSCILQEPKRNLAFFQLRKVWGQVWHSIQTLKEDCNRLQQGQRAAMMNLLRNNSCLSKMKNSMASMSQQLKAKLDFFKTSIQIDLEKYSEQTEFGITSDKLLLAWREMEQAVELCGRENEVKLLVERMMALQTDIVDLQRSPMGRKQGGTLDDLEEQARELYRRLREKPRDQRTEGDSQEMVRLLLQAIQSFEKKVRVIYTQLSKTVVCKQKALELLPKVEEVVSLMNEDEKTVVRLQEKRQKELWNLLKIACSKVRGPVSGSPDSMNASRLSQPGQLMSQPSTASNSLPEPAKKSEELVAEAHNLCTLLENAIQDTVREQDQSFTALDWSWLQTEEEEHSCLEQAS

[9] = target: T4, Inhibitor of nuclear factor kappa-B kinase subunit beta (Homo sapiens); conditions: at 10 µM
[10] = target: Insulin receptor (Homo sapiens) (UniProt P06213); conditions: at 1 µM
Sequence of Insulin receptor (Homo sapiens) (P06213 28-758 limits assumed): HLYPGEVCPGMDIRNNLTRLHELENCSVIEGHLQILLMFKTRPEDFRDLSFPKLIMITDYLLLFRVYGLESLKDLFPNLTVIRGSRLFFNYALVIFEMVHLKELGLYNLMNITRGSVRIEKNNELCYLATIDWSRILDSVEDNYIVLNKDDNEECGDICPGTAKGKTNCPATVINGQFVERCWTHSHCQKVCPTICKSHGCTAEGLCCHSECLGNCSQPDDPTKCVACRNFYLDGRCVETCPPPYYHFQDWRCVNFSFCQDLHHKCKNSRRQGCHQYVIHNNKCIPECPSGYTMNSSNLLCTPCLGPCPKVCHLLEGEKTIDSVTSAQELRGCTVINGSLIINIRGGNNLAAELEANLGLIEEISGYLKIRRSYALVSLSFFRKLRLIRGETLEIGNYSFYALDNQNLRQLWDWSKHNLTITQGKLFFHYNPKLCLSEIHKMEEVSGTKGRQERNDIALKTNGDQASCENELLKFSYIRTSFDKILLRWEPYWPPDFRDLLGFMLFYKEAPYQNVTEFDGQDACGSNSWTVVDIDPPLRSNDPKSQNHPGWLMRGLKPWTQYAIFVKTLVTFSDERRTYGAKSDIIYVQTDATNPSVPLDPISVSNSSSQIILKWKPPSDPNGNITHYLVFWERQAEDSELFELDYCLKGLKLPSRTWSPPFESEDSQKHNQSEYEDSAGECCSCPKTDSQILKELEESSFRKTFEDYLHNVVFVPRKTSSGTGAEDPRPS
Sequence of Insulin receptor (Homo sapiens) (P06213 763-1382 limits assumed): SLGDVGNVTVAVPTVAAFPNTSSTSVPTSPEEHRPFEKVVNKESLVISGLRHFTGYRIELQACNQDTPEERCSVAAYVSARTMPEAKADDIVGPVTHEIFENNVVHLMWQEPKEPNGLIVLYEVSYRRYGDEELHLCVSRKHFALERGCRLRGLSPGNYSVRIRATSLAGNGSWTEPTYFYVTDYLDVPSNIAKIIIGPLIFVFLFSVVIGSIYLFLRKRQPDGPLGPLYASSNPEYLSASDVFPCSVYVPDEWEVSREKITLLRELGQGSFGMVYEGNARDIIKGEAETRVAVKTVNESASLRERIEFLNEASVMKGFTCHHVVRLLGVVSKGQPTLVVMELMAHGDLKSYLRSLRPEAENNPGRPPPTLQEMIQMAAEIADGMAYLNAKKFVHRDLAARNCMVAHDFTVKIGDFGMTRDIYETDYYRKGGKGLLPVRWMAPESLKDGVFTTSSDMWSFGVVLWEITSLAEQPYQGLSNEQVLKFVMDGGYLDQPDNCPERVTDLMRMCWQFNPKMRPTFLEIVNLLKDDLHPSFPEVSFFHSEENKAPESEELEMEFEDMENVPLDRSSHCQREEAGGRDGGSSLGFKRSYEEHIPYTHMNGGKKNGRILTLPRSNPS

## NC(=O)c1ccc2[nH]c(-c3ccc(Oc4ccc(Cl)cc4)cc3)nc2c1
[1]
  residual activity: 60%
[2]
  residual activity: 84%
[3]
  residual activity: 85%
[4]
  residual activity: 89%
[5]
  residual activity: 85%
[6]
  residual activity: 123%
[7]
  residual activity: 137%
[8]
  residual activity: 108%
[9]
  residual activity: 106%
[10]
  residual activity: 102%
